The source made the active and inactive calls.
Tests used:
[1] = system: Plasmodium falciparum Sir2 (PF13_0152, Sir2A); experiment: pfSir2 binders on small-molecule microarrays, primary screen, biochemical, small-molecule microarray, 635 nm fluorescence (AID 1098); conditions: small-molecule microarray binding, fluorescence 635 nm; higher = more signal;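 further: score merges spot fluorescence intensity with its signal-to-noise ratio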
[2] = small-molecule microarray binders of probe aDKK1, primary screen, biochemical, biotinylated probe, 635/667 nm fluorescence (AID 1099); conditions: higher = more signal;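 further: score merges 667nm spot fluorescence with signal to noise across triplicate slides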
[3] = small-molecule microarray binders of probe aCHRDL2, primary screen, biochemical, biotinylated probe, 635/667 nm fluorescence (AID 1100); conditions: higher = more signal
[4] = splicing luciferase reporter signal modulators, primary screen, spliceosome inhibition project, cell-based, HEK293, splice +/- reporter (AID 1101); conditions: luminescence, 24 h, higher = more signal, called active from +8 up or from −8 down;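 further: HEK293 cells carrying a splicing-competent luciferase reporter gene; test concentration not given here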
[5] = molecular target: Fibroblast growth factor 10 (Homo sapiens) (UniProt O15520); experiment: FGF10 binders on small-molecule microarrays, primary screen, biochemical, small-molecule microarray, 635 nm fluorescence (AID 1102); conditions: FGF10 binding, fluorescence 635 nm, higher = more signal
Sequence of Fibroblast growth factor 10 (Homo sapiens) (O15520 whole entry, looked up): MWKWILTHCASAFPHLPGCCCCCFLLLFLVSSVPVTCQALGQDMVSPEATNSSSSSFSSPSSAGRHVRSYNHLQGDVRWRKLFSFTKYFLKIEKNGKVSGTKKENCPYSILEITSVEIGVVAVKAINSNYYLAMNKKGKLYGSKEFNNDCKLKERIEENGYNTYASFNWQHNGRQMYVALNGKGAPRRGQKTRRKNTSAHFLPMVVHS

[6] = system: glycogen synthase kinase-3 (GSK3A per assay name; protocol says GSK3B); experiment: GSK3 binders on small-molecule microarrays, primary screen, biochemical, small-molecule microarray, 635 nm fluorescence, GSK3A (AID 1103); conditions: small-molecule microarray binding, fluorescence 635 nm; higher = more signal; further: the record names both GSK3A and GSK3B
[7] = molecular target: Epidermal growth factor receptor (Homo sapiens) (UniProt P00533); experiment: EGFR binders on small-molecule microarrays, primary screen, biochemical, small-molecule microarray, 635 nm fluorescence (AID 1104); conditions: EGFR binding, higher = more signal;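 further: score merges 667 nm emission intensity with spot signal to noise over triplicate slides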
Sequence of Epidermal growth factor receptor (Homo sapiens) (P00533 whole entry, looked up): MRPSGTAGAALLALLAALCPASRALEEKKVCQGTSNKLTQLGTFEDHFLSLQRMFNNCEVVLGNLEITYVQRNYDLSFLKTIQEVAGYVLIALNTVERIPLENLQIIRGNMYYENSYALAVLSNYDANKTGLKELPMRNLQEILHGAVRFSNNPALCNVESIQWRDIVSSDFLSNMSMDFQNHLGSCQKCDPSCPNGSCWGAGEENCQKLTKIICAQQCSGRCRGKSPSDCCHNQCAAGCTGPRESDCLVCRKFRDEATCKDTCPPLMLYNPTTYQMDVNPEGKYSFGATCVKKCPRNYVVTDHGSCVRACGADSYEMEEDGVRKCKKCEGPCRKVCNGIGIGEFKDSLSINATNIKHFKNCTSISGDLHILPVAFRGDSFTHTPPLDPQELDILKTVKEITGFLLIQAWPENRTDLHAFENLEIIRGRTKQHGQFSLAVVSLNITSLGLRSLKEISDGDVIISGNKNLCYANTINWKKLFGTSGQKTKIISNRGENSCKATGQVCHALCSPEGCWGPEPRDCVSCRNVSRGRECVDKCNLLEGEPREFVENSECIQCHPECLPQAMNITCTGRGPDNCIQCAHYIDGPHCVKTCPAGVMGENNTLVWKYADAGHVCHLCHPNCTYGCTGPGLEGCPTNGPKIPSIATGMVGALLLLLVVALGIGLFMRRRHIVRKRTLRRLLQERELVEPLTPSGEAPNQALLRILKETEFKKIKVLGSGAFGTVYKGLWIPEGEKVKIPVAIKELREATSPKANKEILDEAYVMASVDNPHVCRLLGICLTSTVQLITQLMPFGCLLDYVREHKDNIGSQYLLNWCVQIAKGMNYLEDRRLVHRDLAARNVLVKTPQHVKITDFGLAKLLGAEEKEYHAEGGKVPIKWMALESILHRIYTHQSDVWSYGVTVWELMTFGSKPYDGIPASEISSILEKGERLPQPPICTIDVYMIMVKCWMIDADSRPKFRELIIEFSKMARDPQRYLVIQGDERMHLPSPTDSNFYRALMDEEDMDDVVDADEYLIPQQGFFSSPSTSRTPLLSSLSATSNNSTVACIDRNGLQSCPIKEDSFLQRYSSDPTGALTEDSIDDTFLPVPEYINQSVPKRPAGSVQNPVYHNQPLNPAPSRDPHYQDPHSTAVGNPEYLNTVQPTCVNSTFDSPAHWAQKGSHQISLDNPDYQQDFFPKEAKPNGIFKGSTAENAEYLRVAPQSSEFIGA

[8] = molecular target: Follistatin-related protein 3 (Homo sapiens) (UniProt O95633); experiment: FSTL3 binders on small-molecule microarrays, primary screen, biochemical, small-molecule microarray, 635 nm fluorescence (AID 1105); conditions: FSTL3 binding, higher = more signal;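 further: score merges emission near 667 nm and signal to noise per printed spot across three slides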
Sequence of Follistatin-related protein 3 (Homo sapiens) (O95633 whole entry, looked up): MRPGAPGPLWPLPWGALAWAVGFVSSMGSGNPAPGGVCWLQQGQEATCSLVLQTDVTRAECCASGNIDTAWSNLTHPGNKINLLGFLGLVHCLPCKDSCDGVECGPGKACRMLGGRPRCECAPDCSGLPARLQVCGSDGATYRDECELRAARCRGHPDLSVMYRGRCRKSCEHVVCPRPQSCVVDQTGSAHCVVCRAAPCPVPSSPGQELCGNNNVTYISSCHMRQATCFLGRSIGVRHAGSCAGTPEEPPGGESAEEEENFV

[9] = molecular target: Dickkopf-related protein 1 (Homo sapiens) (UniProt O94907); experiment: DKK1 binders on small-molecule microarrays, primary screen, biochemical, small-molecule microarray, 635 nm fluorescence scan (AID 1106); conditions: DKK1 binding, higher = more signal;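 further: score merges emission near 667 nm with signal to noise over three replicate slides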
Sequence of Dickkopf-related protein 1 (Homo sapiens) (O94907 whole entry, looked up): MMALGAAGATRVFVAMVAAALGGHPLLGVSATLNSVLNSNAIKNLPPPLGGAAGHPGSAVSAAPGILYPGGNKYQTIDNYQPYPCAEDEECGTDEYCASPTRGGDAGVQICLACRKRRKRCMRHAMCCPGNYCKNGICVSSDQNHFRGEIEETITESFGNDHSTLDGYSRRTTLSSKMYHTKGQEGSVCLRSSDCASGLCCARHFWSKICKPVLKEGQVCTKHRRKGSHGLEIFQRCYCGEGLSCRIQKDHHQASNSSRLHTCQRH

[10] = system: Inhibin beta A chain (activin A); experiment: INHBA (activin A) binders on microarrays, primary screen, biochemical, small-molecule microarray, 635 nm fluorescence scan (AID 1107); conditions: small-molecule microarray binding, higher = more signal;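 further: mouse activin A protein probed at 4.33 µg/mL on printed slides; score merges bound-protein fluorescence near 667 nm with spot signal-to-noise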
[11] = system: Human papillomavirus type 1a protein E7 (residues 44-93); experiment: HPV1a E7 fragment binders on microarrays, primary screen, biochemical, small-molecule microarray, residues 44-93, 635 nm fluorescence (AID 1108); conditions: small-molecule microarray binding, fluorescence 635 nm; higher = more signal;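 further: E7 fragment applied at 1 µg/mL in TBST for 1 h at 4 C; score combines spot fluorescence with its signal to noise ratio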
[12] = modulators of HCV replicon luciferase signal, primary screen, HCV replication inhibitor project, Huh7 cells, luciferase reporter (AID 1109); conditions: 48 h, higher = more signal;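 further: huh7 hepatoma cells harbouring a luciferase neomycin HCV replicon reporter; luciferase luminescence as measure of HCV replicon replication; test concentration not given here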
[13] = molecular target: Left-right determination factor 2 (Homo sapiens) (UniProt O00292); experiment: LEFTY2 binders on small-molecule microarrays, primary screen, biochemical, small-molecule microarray, 635 nm fluorescence scan (AID 1110); conditions: LEFTY2 binding, higher = more signal
Sequence of Left-right determination factor 2 (Homo sapiens) (O00292 whole entry, looked up): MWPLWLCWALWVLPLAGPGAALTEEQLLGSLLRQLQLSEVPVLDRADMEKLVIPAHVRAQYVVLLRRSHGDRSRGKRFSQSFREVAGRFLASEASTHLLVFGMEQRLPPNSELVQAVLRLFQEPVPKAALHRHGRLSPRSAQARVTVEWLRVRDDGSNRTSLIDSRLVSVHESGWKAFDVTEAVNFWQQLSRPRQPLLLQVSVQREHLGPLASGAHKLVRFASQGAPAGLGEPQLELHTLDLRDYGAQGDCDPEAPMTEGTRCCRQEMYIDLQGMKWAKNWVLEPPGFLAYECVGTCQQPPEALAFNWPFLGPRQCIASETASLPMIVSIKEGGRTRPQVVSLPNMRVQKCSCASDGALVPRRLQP

[14] = molecular target: Calmodulin-1 (Homo sapiens) (UniProt P0DP23); experiment: CALM1 binders on microarrays, EGTA buffer, profiling panel, biochemical, small-molecule microarray, Cy5-labelled CALM1 (AID 1111); conditions: Cy5-CALM1 binding fluorescence, higher = more signal;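 further: labelled calmodulin applied in Tris saline Tween buffer holding calcium plus EGTA and DTT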
[15] = molecular target: Calmodulin-1 (Homo sapiens) (UniProt P0DP23); experiment: calcium-bound CALM1 binders on microarrays, profiling panel, artefact control for SMM control-protein annotation, biochemical, small-molecule microarray, Cy5-labelled CALM1, plus calcium (AID 1112); conditions: Cy5-CALM1 binding fluorescence, higher = more signal;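 further: score merges spot fluorescence with signal to noise from triplicate slides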
[16] = small-molecule microarray binders of probe aWnt5a, primary screen, biochemical, biotinylated probe, 635/667 nm fluorescence (AID 1113); conditions: higher = more signal;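 further: score merges 667 nm fluorescence intensity with signal-to-noise per printed feature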
[17] = small-molecule microarray binders of probe aShh, primary screen, biochemical, biotinylated probe, 635/667 nm fluorescence (AID 1114); conditions: higher = more signal;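 further: probe is biotin-labelled aShh protein from a stem cell growth factor screen; measures binding of labelled protein to compounds printed on the slide; score merges feature fluorescence at 667 nm with signal-to-noise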
[18] = small-molecule microarray binders of probe aNog, primary screen, biochemical, biotinylated probe, 635/667 nm fluorescence (AID 1115); conditions: higher = more signal;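 further: probe is biotinylated aNog protein used at 0.15 µg/mL for 1 h at 4 C; z-score combines 667 nm fluorescence of each spot with its signal to noise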
[19] = molecular target: Torsin-1A-interacting protein 1 (Homo sapiens) (UniProt Q5JTV8); experiment: LAP1 binders from COS7 cell lysate, primary screen, small-molecule microarray, 635/667 nm fluorescence (AID 1116); conditions: COS7-hLAP1 lysate binding, 635 nm fluorescence, higher = more signal
Sequence of Torsin-1A-interacting protein 1 (Homo sapiens) (Q5JTV8 whole entry, looked up): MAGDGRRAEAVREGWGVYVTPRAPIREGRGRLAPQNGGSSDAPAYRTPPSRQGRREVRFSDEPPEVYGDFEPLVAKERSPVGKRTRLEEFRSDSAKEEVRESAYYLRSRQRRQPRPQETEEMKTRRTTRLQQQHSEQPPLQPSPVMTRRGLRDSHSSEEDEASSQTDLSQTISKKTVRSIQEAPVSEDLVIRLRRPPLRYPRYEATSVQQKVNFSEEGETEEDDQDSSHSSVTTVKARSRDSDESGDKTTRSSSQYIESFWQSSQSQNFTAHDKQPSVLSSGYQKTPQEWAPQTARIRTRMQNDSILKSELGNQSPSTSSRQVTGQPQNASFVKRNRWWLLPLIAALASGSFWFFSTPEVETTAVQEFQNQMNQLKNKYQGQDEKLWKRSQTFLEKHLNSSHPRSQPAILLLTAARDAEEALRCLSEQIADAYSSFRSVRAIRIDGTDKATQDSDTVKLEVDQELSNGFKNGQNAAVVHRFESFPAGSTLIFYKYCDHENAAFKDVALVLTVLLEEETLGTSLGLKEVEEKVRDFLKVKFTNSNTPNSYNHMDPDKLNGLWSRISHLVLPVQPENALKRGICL

[20] = molecular target: Alpha-bungarotoxin (Bungarus multicinctus) (UniProt P60615); experiment: alpha-bungarotoxin binders on microarray, profiling panel, artefact control for SMM control protein annotation, biochemical, small-molecule microarray, Alexa647 label, 635/667 nm fluorescence (AID 1117); conditions: alpha-BTX-A647 binding fluorescence, higher = more signal
Sequence of Alpha-bungarotoxin (Bungarus multicinctus) (P60615 whole entry, looked up): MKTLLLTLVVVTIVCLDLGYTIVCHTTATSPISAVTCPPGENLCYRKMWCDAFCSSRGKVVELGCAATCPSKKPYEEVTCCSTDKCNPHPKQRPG

Row | SMILES | composite z-score [1] | composite z-score [2] | composite z-score [3] | z-score [4] | composite z-score [5] | composite z-score [6] | composite z-score [7] | composite z-score [8] | composite z-score [9] | composite z-score [10] | composite z-score [11] | z-score [12] | composite z-score [13] | composite z-score [14] | composite z-score [15] | composite z-score [16] | composite z-score [17] | composite z-score [18] | composite z-score [19] | composite z-score [20]
1 | CC[C@@H]1C=C(C(=O)O)[C@H](c2cccc(Cl)c2)N1S(=O)(=O)c1ccc(C)cc1 | 0.514 | 0.472 | 0.692 | 0.608 (inactive) | 0.0519 | 0.46 | -0.527 | -0.614 | -0.785 | 0.414 | 1.2 | -0.54 | -0.8 | 0.875 | 0.0755 | -0.0758 | 0.14 | 0.527 | 1.09 | 0.105
2 | C=CC[C@]1(C(=O)NCCN2CCOCC2)N=C(c2ccc(OCCCO)cc2)O[C@H]1c1ccccc1 | 1.52 | -0.0845 | 0.942 | -0.4 (inactive) | 0.3 | 0.866 | -0.0911 | 0.281 | 0.418 | 0.772 | 1.35 | -0.633 | 0.66 | 0.0631 | -0.442 | 0.212 | 0.398 | -0.103 | 1.24 | 0.429
3 | NCCCCCCNC(=O)[C@@H]1C[C@@H]2C(=O)NCC(=O)N2[C@@H]1c1cccc(OCCO)c1 | 1.6 | 0.45 | 0.0888 | -0.734 (inactive) | 1.37 | 1.3 | 0.702 | 0.98 | 1.32 | 1.12 | 1.3 | -0.453 | 1.09 | -0.115 | 0.293 | 0.14 | 0.0639 | -0.077 | 0.95 | 0.872
4 | [N-]=[N+]=Nc1ccccc1C[C@]1(C(N)=O)COC(c2ccc(OCCCO)cc2)=N1 | 0.219 | 1.07 | 1.04 | -0.32 (inactive) | -0.128 | -0.51 | -0.969 | -1.16 | -1.18 | 1.13 | 0.66 | -1.17 | -0.899 | 0.707 | 0.694 | -0.0462 | 0.486 | 0.381 | 1.02 | -0.364
5 | COC(=O)[C@@]1(Cc2ccc(F)cc2)[C@H]2c3cc(C(=O)N4CCCC4)n(CCc4c[nH]c5cc(F)ccc45)c3C[C@H]2CN1C(=O)c1ccccc1 | 1.05 | 0.593 | 0.852 | -0.685 (inactive) | 1.14 | 1.32 | 0.146 | 1.25 | 0.736 | 1.09 | 1.41 | -1.62 | 0.119 | 1.91 | 1.2 | 0.562 | 0.472 | -0.615 | -0.291 | 0.841
6 | O=C1O[C@H](c2ccccc2)[C@H](c2ccccc2)N2[C@H]1[C@@H](C(=O)N1CCCCCCC1)[C@]1(C(=O)Nc3ccc(C#CCCO)cc31)[C@H]2c1ccc(O)cc1 | 2.11 | 2.97 | 1.72 | -0.547 (inactive) | 1.67 | 1.47 | 1.99 | 1.74 | 2.7 | 1.96 | 1.52 | -0.637 | 1.69 | 3.02 | 1.75 | 1.62 | 2.01 | 0.939 | 5.54 | 4.23
7 | O=C(c1ccccc1)N1Cc2ccccc2C[C@@]2(N=C(c3ccc(OCCCO)cc3)O[C@H]2c2ccccc2)C1=O | 1.26 | -0.114 | -0.0152 | -0.847 (inactive) | 1.38 | 1.3 | 0.699 | 0.963 | 0.777 | -0.395 | 1.38 | -2.91 | 0.821 | 2.64 | -0.249 | -0.0515 | 0.0483 | -0.432 | 2.39 | 1.01
8 | COc1ccc(C(=O)Nc2ccc(CN3C(=O)[C@@]4(O[C@@H](CC(=O)N(CCO)Cc5ccccc5)[C@H]([Si](C)(C)c5ccc(OC)cc5)[C@H]4C)c4ccccc43)cc2)cc1 | 0.901 | -0.0966 | -0.351 | -1.78 (inactive) | 0.201 | -0.185 | 0.7 | 0.335 | 0.502 | 0.432 | -0.471 | -3.92 | 0.444 | 0.655 | -0.0779 | -0.14 | -0.341 | -0.31 | 0.121 | 0.331
9 | C=C(COC)C(=O)CC[C@H](OC(C)=O)c1ccc(CO)o1 | 1.44 | -0.362 | -0.566 | -1.35 (inactive) | 0.757 | -0.646 | -0.0826 | 0.47 | 0.488 | 1.03 | -1.05 | 0.272 | 0.451 | 0.44 | -1.07 | -0.152 | -0.0709 | -0.273 | -0.534 | 0.706
10 | CC(C)C[C@H]1NC(=O)CNC(=O)[C@@]23C(=O)N[C@@H](Cc4ccccc4)C2[C@H](C)[C@@]2(C)O[C@H]2C3/C=C/C/C=C\CNC1=O (stereo not given in full) | 0.288 | -0.129 | -0.671 | 0.187 (inactive) | 0.749 | 0.407 | 0.181 | 0.811 | 0.267 | 1.48 | 0.0774 | 0.238 | 0.715 | -0.322 | -0.833 | -0.169 | -0.221 | -0.0315 | -0.0248 | -0.188
11 | COC(=O)C(CC#Cc1ccc2c(c1)[C@]1(C(=O)N2)[C@H](C(=O)N2CCN(c3ncccn3)CC2)[C@H]2C(=O)O[C@H](c3ccccc3)[C@H](c3ccccc3)N2[C@@H]1c1ccc(O)cc1)C(=O)OC | 1.57 | 2.26 | 1.34 | -0.0485 (inactive) | 1.09 | 1.37 | 1.18 | 1.47 | 0.856 | 1.59 | 0.335 | -1.66 | 0.813 | 2.18 | 1.36 | 0.436 | 0.87 | 1.16 | 2.45 | 2.29
12 | CO[C@H]1O[C@H](CO)[C@@H](OC(=O)Nc2ccccc2)[C@@H]2OC(=O)[C@@H](Cc3ccccc3)C/C=C/C[C@H](Cc3ccccc3)C(=O)O[C@@H]12 | 1.46 | -0.172 | -0.0203 | 0.0457 (inactive) | 0.73 | 0.107 | -0.191 | 0.094 | 0.206 | 0.983 | 0.779 | -0.897 | -0.152 | -0.0442 | -0.845 | -0.0721 | -0.154 | -0.125 | 0.235 | 0.224

Source: PubChem BioAssay
